In ChEMBL document CHEMBL3988442, “University of Dundee, Small-Polar-MMV Screening Library” (2021):
The campaign covered roughly 48,000 compounds. About 13,000 (27%) showed an effect of 50% or more. Some of the results follow.

test system: Wolbachia pipientis; assay: Anti-Wolbachia Cell-Based Screen; type: functional; set-up: scale not given: in the data most compounds retested in dose-response had high values; details: 5 µM

| SMILES | Percent Effect |
| --- | --- |
| CNC(=O)[C@@H]1C[C@H](N)CN1S(=O)(=O)c1cc(C)c(Cl)cc1C | 4.211% |
| O=C(NCCOc1ccccc1)c1ccc2c(c1)C(=O)NC2=O | -4.876% |
| N[C@H]1CN(C(=O)c2ccc3[nH]c(=O)c(=O)[nH]c3c2)C[C@@H]1c1ccccc1 | 97.68% |
| O=C(NCCN1CCCC1)c1nc2c(o1)CN(c1ncccn1)C2 | -7.93% |
| NC(=O)COc1ccc(C2NC(=O)CN2Cc2ccc(Br)cc2)cc1 (stereo not drawn) | 110.3% |
| CCc1ncc(C(=O)NCCn2c(C)cc(C)nc2=O)cn1 | 5.273% |
| COC[C@@]12CC[C@@H](N3CCOCC3)C[C@H]1CCN(c1ncccc1C)C2 | -3.262% |
| CCN(CC1CCCO1)C(=O)Nc1cccc(Cl)c1OC (stereo not drawn) | 103.8% |
| Cc1ccccc1-n1cc(-c2ccnc(N[C@H](CO)C(C)C)n2)cn1 | -13.53% |
| Cc1cc(-c2nccs2)nc(C2CCN(Cc3ccncc3)CC2)n1.Cl | 130.1% |
| CNC(=O)CCOC(=O)c1cccc(-n2cccn2)c1 | -2.822% |
| c1cnn(CC2CCN(c3nc(C4CC4)nc4c3CCNCC4)CC2)c1 | 9.099% |
| CCc1nsc(NC2CC(=O)N(C(C)(C)C)C2)n1 (stereo not drawn) | -4.433% |
| Cc1nc(C)c(CNC[C@@]2(COc3cccnc3)C[C@@H](O)[C@@H](O)C2)s1.Cl.Cl | 0.5308% |
| Cc1ccccc1CNc1nc(O)cc(C2CC(=O)N(C)C2)n1 (stereo not drawn) | -5.04% |
| CCn1cc(C(=O)Nc2ccc(C)cc2C(=O)NC)cn1 | -4.213% |
| COc1ccccc1C1(O)CCCN(C(=O)c2cnc(SC)nc2)C1 (stereo not drawn) | 97.81% |
| CC(c1cccc(Cl)c1)N(C)CCS(=O)(=O)CCC(N)=O (stereo not drawn) | 6.991% |
| Cc1cc(C)n(C2CN(CCC(N)=O)C2)n1 | 109.9% |
| Cn1ccnc1CN(CCO)Cc1ccc(C(F)(F)F)cc1 | -12.47% |
| CCOCC(=O)Nc1ccc(N2CCSCC2)cc1C | -9.938% |
| CC(C)(CO)CCCNC(=O)NC1(C)Cc2ccccc2C1 | 128.7% |
| CN1CCN(Cc2cccnc2)C2(CCN(Cc3ccoc3)C2)C1=O.O=C(O)C(F)(F)F.O=C(O)C(F)(F)F.O=C(O)C(F)(F)F (stereo not drawn) | -11.48% |
| Cc1ccc(F)c2c1N(C(=O)Cc1c(C)nn(C)c1C)CCC2 | 55.91% |
| Cc1ccc(CN2CC[C@@H](NS(C)(=O)=O)[C@@H]2Cc2ccncc2)o1.O=C(O)C(F)(F)F.O=C(O)C(F)(F)F | 0.02145% |
| CC(C)(C)NS(=O)(=O)c1cc(NC(=O)C2CC2)ccc1F | -6.714% |
| Cc1cccc(C2CCCN(S(=O)(=O)c3cccnc3)C2)n1 (stereo not drawn) | 131.9% |

| SMILES | Percent Effect |
| --- | --- |
| CCc1cc(NC(C)(C)C)nc(N2CCOCC2)n1 | -8.862% |
| OCC1CCCN(c2ncnc3c2Cc2ccccc2OC3)C1 (stereo not drawn) | 5.574% |
| CC(C)OCc1ncn2c1CN(Cc1ccoc1)CCC2.O=C(O)C(F)(F)F | -8.556% |
| CCOc1ccc(CN2C(=O)CC(CC)(CC)C2=O)nc1 | 8.891% |
| CCc1cc(C(=O)N2CCC(Nc3ccc(C)nn3)CC2)sc1C | -9.138% |
| CN(C)C(=O)CNC(=O)CCn1ncc2c(Cl)cccc21 | 7.628% |
| Cc1cc(S(=O)(=O)N2CCCc3cc(F)cc(F)c32)sc1C(=O)O | 6.843% |
| Cl.O=C(C1CCC1)N1C[C@@H](c2ccsc2)[C@@H]2CN(C3CCCCC3)CC[C@@H]21 | 144.1% |
| CC(=O)N1CCCC(c2cccc(-n3ccnc3)n2)C1 (stereo not drawn) | 108.7% |
| Cn1cnc(S(=O)(=O)N2CCN(Cc3ccco3)CC2)c1Cl | -3.277% |
| CCCc1nnc(NCc2ccc(OC)c(C#N)c2)o1 | -5.74% |
| Cc1ccc(NC(=O)N(C)CC(O)COCCOC(C)C)c(Br)c1 (stereo not drawn) | -14.49% |
| CCN1CCN(S(=O)(=O)N2CCCC2)[C@H]2CS(=O)(=O)C[C@H]21 | -2.731% |
| CC(C)n1ccnc1C1CCN(Cc2ccc(Cl)s2)CC1 | -8.213% |
| O=C(O)C(F)(F)F.O=C(O)C(F)(F)F.c1cnc(N2C[C@H]3CCN(CCN4CCCC4)C[C@H]3C2)cn1 | 87.36% |
| CCC(=O)N1CCCC(c2ncc3c(n2)CCN(C)C3)C1 (stereo not drawn) | 111.8% |
| CC(=O)N1CCCN(C(=O)c2cnc(OC(C)C)c(Cl)c2)CC1 | -53.74% |
| COc1cccc(OCCNCc2c(C)nn(C)c2N(C)C)c1 | -5.717% |
| O=C(Cc1ccc(O)c(Cl)c1)N1CCCCC1CCn1cccn1 (stereo not drawn) | -6.522% |
| CC/N=c1\nc(NCC)nc2n1C(O)(Nc1cccc(C)c1C)CS2 (stereo not drawn) | 97.63% |
| COc1nccc(N2CCN(Cc3ccc(C)cc3)C(=O)C2)c1C#N | 5.242% |
| CC(C)(C)c1nnc(CN2CCN(C(=O)N3CCCCC3)CC2)o1 | 1.432% |
| CCCn1cc(C(=O)NC(C)c2c(C)nn(CC)c2C)c(C)n1 (stereo not drawn) | 107.4% |
| COCCN1CCN(CC2(O)CCCCC2)CC1 | -7.115% |
| O=C(NCC1CCS(=O)(=O)C1)c1sccc1-c1ccc(F)cc1 (stereo not drawn) | -6.4% |
| C[C@@H]1CN(Cc2ccncc2)C[C@]1(C)O | 97.25% |
